# Test results from the supplement of paper PMC8975748.
# Where a name gives a salt, the structure may show the parent alone.
# Test system: Saccharomyces cerevisiae BY4741 SeMeCo community
# Experiment: z-score of subpopulation abundance vs DMSO median, subpopulation auxotrophic for HLUM; higher = larger share of this subpopulation than in DMSO controls
# Details: 10 µM; 24 h; SM minimal medium; subpopulation (auxotrophy): HLUM
# Summary of the method: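 Subpopulation abundance was reported as a z-score against the median of vehicle wells. The Saccharomyces cerevisiae BY4741 community, carrying four plasmids that each restored one auxotrophy and encoded a distinct fluorescent protein, was grown 24 h in minimal SM medium in 384-well plates holding library drugs at 10 µM final. Cells were paraformaldehyde-fixed and imaged by automated confocal microscopy, with single-auxotroph fluorescent strains used for thresholds and autofluorescence correction.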
row,Compound,z-score of subpopulation abundance
1,CC(C(=O)O)c1ccc(C(=O)c2cccs2)cc1 (stereo not given) [Suprofen],-0.2
2,COc1cccc2c1C(=O)c1c(O)c3c(c(O)c1C2=O)C[C@@](O)(C(=O)CO)C[C@@H]3O[C@H]1C[C@H](N)[C@H](O[C@@H]2CCCCO2)[C@H](C)O1 [Pirarubicin],1.36
3,N=C(N)NC(=N)N1CCOCC1 [Moroxydine HCl],-0.61
4,CN1CCN(c2c(F)cc3c(=O)c(C(=O)O)cn4c3c2OCN4C)CC1 [Marbofloxacin],-0.72
5,COc1ccc(C(C)=O)c(O)c1 [Paeonol],0.01
6,Cc1ccc2c(Cl)cc(Cl)c(O)c2n1 [Chlorquinaldol],114
7,NC[C@@H]1O[C@H](O[C@H]2[C@@H](O)[C@H](O[C@@H]3[C@@H](O)[C@H](N)C[C@H](N)[C@H]3O[C@H]3O[C@H](CO)[C@@H](O)[C@H](O)[C@H]3N)O[C@@H]2CO)[C@H](N)[C@@H](O)[C@@H]1O [Paromomycin Sulfate],0.85
8,CN(C)CCC=C1c2ccccc2C=Cc2ccccc21 [Cyclobenzaprine HCl],0.14
9,COc1cc(NS(=O)(=O)c2ccc(N)cc2)nc(OC)n1 [SulfadiMethoxine sodium],-0.21
10,CCN1CCN(c2cc3c(cc2F)c(=O)c(C(=O)O)cn3C2CC2)CC1 [Enrofloxacin],-0.35
11,O=C1CN(/N=C/c2ccc(-c3ccc([N+](=O)[O-])cc3)o2)C(=O)N1 [Dantrolene sodium],0.72
12,Cc1cc(-c2ccc(/N=N/c3ccc4c(S(=O)(=O)O)cc(S(=O)(=O)O)c(N)c4c3O)c(C)c2)ccc1/N=N/c1ccc2c(S(=O)(=O)O)cc(S(=O)(=O)O)c(N)c2c1O [Evans Blue],-2.52
13,NC[C@H]1O[C@H](O[C@H]2[C@H](O)[C@@H](O[C@H]3O[C@H](CO)[C@@H](O)[C@H](N)[C@H]3O)[C@H](N)C[C@@H]2N)[C@H](N)C[C@@H]1O [Tobramycin],-1.08
14,CCc1cccc2c3c([nH]c12)C(CC)(CC(=O)O)OCC3 (stereo not given) [Etodolac],-0.89
15,CC1=CC[C@@](O)(C(C)C)CC1 [Terpinen-4-ol],0.81
16,CC[C@@H]1/C=C(\C)C[C@H](C)C[C@H](OC)[C@H]2O[C@@](O)(C(=O)C(=O)N3CCCC[C@H]3C(=O)O[C@H](/C(C)=C/[C@@H]3CC[C@H](Cl)[C@H](OC)C3)[C@H](C)[C@@H](O)CC1=O)[C@H](C)C[C@@H]2OC [Pimecrolimus],2.63
17,CC[N+](CC)(CC)CCOc1cccc(OCC[N+](CC)(CC)CC)c1OCC[N+](CC)(CC)CC [Gallamine Triethiodide],-0.08
18,CN1[C@@H](CC(=O)c2ccccc2)CCC[C@H]1C[C@H](O)c1ccccc1 [Lobeline hydrochloride],0.01

row,Compound,z-score of subpopulation abundance
1,CCC(C)n1ncn(-c2ccc(N3CCN(c4ccc(OCC5COC(Cn6cncn6)(c6ccc(Cl)cc6Cl)O5)cc4)CC3)cc2)c1=O (stereo not given) [Itraconazole],7.85
2,OC[C@H]1O[C@H](OCC2O[C@@H](O)[C@H](O)[C@@H](O)[C@@H]2O)[C@H](O)[C@@H](O)[C@H]1O (stereo not given in full) [Melibiose],1
3,C[N+](C)(C)CCO.[Cl-] [Choline Chloride],-0.62
4,COc1ccc(C(Cl)=C(c2ccc(OC)cc2)c2ccc(OC)cc2)cc1 [Chlorotrianisene],1.18
5,COC(=O)C1=C(C#N)NC(C)=C(C(=O)OC(C)C)C1c1cccc([N+](=O)[O-])c1 (stereo not given) [Nilvadipine],0.19
6,CC(=O)O[C@]1(C(C)=O)CC[C@H]2[C@@H]3C[C@H](C)C4=CC(=O)CC[C@]4(C)[C@H]3CC[C@@]21C [Medroxyprogesterone acetate],-0.36
7,O=C(c1ccc(F)cc1)C1CCN(CCn2c(=O)[nH]c3ccccc3c2=O)CC1 [Ketanserin],0.5
8,Cc1onc(-c2c(Cl)cccc2Cl)c1C(=O)N[C@@H]1C(=O)N2[C@@H]1SC(C)(C)[C@@H]2C(=O)O [Dicloxacillin Sodium],1.07
9,C(=C\c1ccccc1)/CN1CCN(C(c2ccccc2)c2ccccc2)CC1 [Cinnarizine],0.66
10,C=CC[N+]1([C@H]2C[C@H]3[C@@H]4CC[C@H]5C[C@H](O)[C@@H](N6CCOCC6)C[C@]5(C)[C@H]4CC[C@]3(C)[C@H]2OC(C)=O)CCCC1 [Rocuronium Bromide],-0.49
11,CCn1cc(C(=O)O)c(=O)c2cc(F)c(N3CCNCC3)cc21 [Norfloxacin],-0.9
12,CN1CCC(=C2c3ccccc3CCc3sccc32)CC1 [Pizotifen Malate],0.16
13,CC1(C)S[C@@H]2[C@H](NC(=O)[C@H](NC(=O)N3CCN(S(C)(=O)=O)C3=O)c3ccccc3)C(=O)N2[C@H]1C(=O)O [Mezlocillin Sodium],-0.69
14,Cc1nc(C)c(Cl)c(O)c1Cl [Clopidol],-0.36
15,O=C(CCCN1CCN(c2ccccn2)CC1)c1ccc(F)cc1 [Azaperone],0.31
16,COc1ccc(C(=O)NCc2ccc(OCCN(C)C)cc2)cc1OC [Itopride hydrochloride],-0.16
17,CSCC1CN(/N=C/c2ccc([N+](=O)[O-])o2)C(=O)O1 (stereo not given) [Nifuratel],1.35
